SW480 rerep – A quantitative high throughput screen for small molecules that induce DNA re-replication in SW480 colon adenocarcinoma cells | SW480 DNA re-replication, Hoechst DNA content imaging, 48 h | Potency, µM (highest dose often 46.1 µM), without a hit: at the highest dose re-replication activation, hits mostly activators | 340,000 compounds, 1.8% hits | AID 624297, 2012; further: potency means the concentration at half of the fitted maximal effect; % of control where 0% means no effect; nearly all actives have a fitted effect of over 55% in size
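Readout is total intensity of Hoechst-stained nuclei, excited at 405 nm and collected at 500-530 nm. Compound treatment lasted 48 hr at 37 C in 5% CO2 before staining.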
RORgamma inh – qHTS for inhibitors of ROR gamma transcriptional activity; Drosophila S2 Gal4-RORgamma UAS-luciferase reporter, 20 h; Potency, µM (series often up to 53.6 µM), without a hit: at the highest dose activity change, negative = inhibition, actives largely listed as inhibitors; 310,000 compounds, 5.4% hits; further: potency means the concentration at half of the fitted maximal effect; on the % scale 0 is the no-effect control and ±100 the full control effect; nearly all actives have a fitted effect of over 60% in size
Target sequence (P51450 whole entry, looked up, the tested form may be a part): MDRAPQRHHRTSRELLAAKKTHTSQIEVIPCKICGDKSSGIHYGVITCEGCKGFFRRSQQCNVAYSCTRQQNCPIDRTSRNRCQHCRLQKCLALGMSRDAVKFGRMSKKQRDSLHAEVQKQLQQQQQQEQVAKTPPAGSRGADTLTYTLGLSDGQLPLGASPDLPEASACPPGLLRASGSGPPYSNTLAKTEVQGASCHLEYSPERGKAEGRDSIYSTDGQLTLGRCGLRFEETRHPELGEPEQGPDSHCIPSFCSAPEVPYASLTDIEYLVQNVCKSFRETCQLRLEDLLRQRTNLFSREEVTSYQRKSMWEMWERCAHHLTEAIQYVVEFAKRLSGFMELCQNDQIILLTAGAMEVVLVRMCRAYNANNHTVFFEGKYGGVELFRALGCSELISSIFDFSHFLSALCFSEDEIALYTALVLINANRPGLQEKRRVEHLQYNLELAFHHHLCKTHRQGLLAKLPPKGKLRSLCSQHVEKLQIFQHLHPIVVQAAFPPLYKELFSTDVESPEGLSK
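Stable Schneider cell line, Gal4 DNA-binding domain fused to ROR gamma, UAS-luciferase. Cmpd 1 hr RT → CuSO4 700 uM final → 20 hr RT → luciferase reagent 10 min → luminescence.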
Giardia kill – Small Molecules that selectively kill Giardia lamblia: qHTS; AID 540267, 2011; Giardia lamblia trophozoite viability; activity change, % at 7.66 µM, hits read low; 340,000 compounds, 0.15% hits; in the data active means activity change below about -80%; inconclusive means between about -30% and that limit;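 further: parasites exposed to compound for two days anaerobically before the ATP read; on the % scale 0 is the no-effect control and ±100 the full control effect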
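Luminescence from cellular ATP indicates surviving trophozoites (100 cells/well) following 48 hrs anaerobic compound treatment at 37 deg C; signal develops 15-30 min at room temperature.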
Chronic BCR inh – qHTS Assay to Find Inhibitors of Chronic Active B-Cell Receptor Signaling; ABC-DLBCL IkBa-CBG/CBR reporter, luminescence ratio, 4 h; Potency, µM (top dose mostly 46.1 µM), for the others: top-dose activity change, negative = inhibition, usual class: inhibitors; 340,000 compounds, 0.05% hits; AID 493014, 2011; active means well fitted inhibition curve with a large enough effect in the signal ratio, with a control signal flat, not every such curve was filed as active; inconclusive means small, poorly fitted or top-dose-only effect, or effect the other way, or a change in a side signal; the % refers to the signal ratio;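 further: potency means the concentration at half of the fitted maximal effect; plate controls were basal doxycycline-induced cells for no effect and cells given 10 µM MG132 for full effect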
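Compounds up to 46 uM were incubated four hours with TMD8 cells whose green CBG68 luciferase is fused to IkappaBalpha; red CBR luminescence normalised the signal, and concentration-effect curves were fitted to fusion, red and ratio data.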
VP16 counter – VP16 counterscreen qHTS for inhibitors of ROR gamma transcriptional activity | 310,000 compounds, 3.5% hits | Potency, µM (titrated, usually from 53.6 µM), for the others: at the top dose activity, negative = inhibition, most hits filed as inhibitors | Drosophila S2 Gal4-VP16 UAS-luciferase, luminescence, 20 h | AID 2546, 2010;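 further: Gal4-VP16 expression switched on by copper sulfate through the metallothionein promoter; potency means the concentration at half of the fitted maximal effect; on the % scale 0 is the no-effect control and ±100 the full control effect; nearly all actives have a fitted effect of over 50% in size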
MCF10A rerep – A quantitative high throughput screen for small molecules that induce DNA re-replication in MCF 10a normal breast cells. MCF 10A DNA re-replication, Hoechst nuclear intensity, 48 h. Potency, µM (series often up to 46.1 µM), for the others: at the highest dose activity, positive = re-replication, most hits filed as activators. 350,000 compounds, 2.9% hits; further: potency means the concentration at half of the fitted maximal effect; % of control where 0% means no effect; nearly all actives have a fitted effect of over 50% in size
* marks the source's active call; other numbers are inactive results; ? = inconclusive; · = not tested or not shown; [ ] = remark or other dose. Rows were chosen to be rich in hits. Some 8.3% of all compounds tested hit in one or more screens of this group. Unless noted, the call rests on the fitted dose curve; in most records, active means well fitted curve in the direction sought with a large enough effect; inconclusive means small, poorly fitted or top-dose-only effect, or another doubt; inactive means no such curve, though single readings can be large; an effect the other way counts as inactive or inconclusive.

SMILES	SW480 rerep	RORgamma inh	Giardia kill	Chronic BCR inh	VP16 counter	MCF10A rerep
Cc1ccccc1NC(=S)N1CCN(c2ccccc2)CC1	-0.2%	10µM*	11.5	-0.9%	20µM*	1.2%
CCCCn1c(=N)n(CC(=O)c2ccc([N+](=O)[O-])cc2)c2ccccc21	·	1.26µM*	·	?	-16.7%	·
COCCCNC(=S)N/N=C/c1cccc(OC)c1O	-43.4%	0.631µM*	-4.8	?	1.58µM*	-21.3%
COc1ccc(OC)c2c(C)cc(N3CCCCCC3)nc12	?	25.1%	-0.1	-0.8%	3.7%	-5.9%
Cc1cc(Br)c(OCc2ccc(C(=O)N/N=C/c3ccc[nH]3)cc2)c(Br)c1	3.66µM*	·	-0.3	-6.4%	·	?
CCc1ccc2nc(SCC(=O)N3CC(=O)Nc4ccccc43)c(C#N)cc2c1	?	8.6%	-13.3	?	1.4%	8.2µM*
O=S(=O)(N/N=C/c1ccccc1OCc1ccc(Cl)cc1)c1ccccc1	?	29.5%	14.0	?	-2.4%	3.26µM*
O=c1c(-c2ccccc2)nc2cnc(N3CCNCC3)nc2n1C1CC1	·	-28.5%	·	·	-6.5%	·
CCCCn1c(NC(=O)c2ccco2)c(S(=O)(=O)c2ccc(C)cc2)c2nc3ccccc3nc21	?	?	-0.3	-0.5%	-3.4%	8.2µM*
COc1cc(OC)cc(C(=O)NCCNc2nc3cc(C)cc(C)c3cc2C#N)c1	?	43.4%[1.91 µM]	27.1	-4.5%	2.3%	16.4µM*
CCNC(=S)Nc1cc(OCC)c(NC(=O)c2ccco2)cc1OCC	-1.0%	15.8µM*	6.8	5.4%	?	3.0%
COc1ccc(C(=O)NCCCNC(=O)c2ccccn2)cc1Br	3.8%	1.3%	-14.7	?	-2.6%	-1.1%
CCCCN(C)CCNC(=O)c1ccc(Cn2c(=S)[nH]c3ccc(Br)cc3c2=O)cc1	-4.6%	?	-0.5	?	?	2.4%
CCOc1ccc2nc3cc(NCc4ccc(OC)cc4)ccc3c(N)c2c1	?	33.7%	10.3	5.4%	?	14.6µM*
COc1cccc(C(=O)N/N=C(/c2ccccc2)c2ccccn2)c1	?	0.1µM*	4.0	-0.4%	0.141µM*	?
Cc1cc(C)n(S(=O)(=O)c2ccccc2[N+](=O)[O-])n1	-3.2%	-32.4%	-86.9*	-3.4%	2.7%	-13.5%
O=C(N/N=C/c1cccs1)c1cc(-c2cccc3ccccc23)n[nH]1	?	5.01µM*	11.4	28.3%	5.01µM*	23.1µM*
CC1(C)c2[nH]c3ccccc3c2C[C@@H]2C(=O)N(Cc3ccc(F)cc3)C(=O)N21	1.6%	·	10.7	·	·	18.4µM*
CCC(SC1=N/C(=C/c2ccccc2)C(=O)N1c1ccccc1)C(=O)Nc1cc(C)on1 (stereo not drawn)	?	-7.6%	0.4	5.7%	-12.5%	28.4%
Cc1nn(Cc2ccc(C(=O)Nc3nccs3)cc2)c(C)c1Cl	-4.1%	12.6µM*	7.3	?	?	5.8µM*
CC(C)CC(=O)Nc1ccc(-c2cn3ccsc3n2)cc1	0.6%	?	13.8	11.7%	?	7.7%
Cc1cc(C(=O)CN2C(=O)C(=O)N(Cc3ccco3)C2=O)c(C)n1CCc1ccccc1	?	·	-20.9	-9.4%	·	4.61µM*
COc1ccccc1N(Cc1ccccc1)S(=O)(=O)c1cccc(C(=O)O)c1	-5.1%	23.1%	?	5.4%	-9.1%	2.7%
COc1ccccc1/C=N/NC(=O)CSc1cc(C)nc2ccccc12	?	11.2µM*	-12.6	17.4%	-14.1%	13µM*
O=C(Nc1ncc(Cc2cccc([N+](=O)[O-])c2)s1)c1ccco1	-1.2%	?	0.6	-4.8%	?	?
SMILES	SW480 rerep	RORgamma inh	Giardia kill	Chronic BCR inh	VP16 counter	MCF10A rerep
Oc1ccc(Cl)cc1C1=NNC(c2cccs2)C1 (stereo not drawn)	?	5.01µM*	-14.9	?	?	16.8%
CC(C)(C)NNC(=S)Nc1cccc(C(F)(F)F)c1	9.1%	1µM*	-10.3	7.94µM*	3.16µM*	26.7%
Fc1cccc(-n2cc(-c3ccccc3)c3c(=S)nc[nH]c32)c1	4.3%	2.51µM*	-7.1	-8.6%	0.631µM*	8.8%
CCCC[C@@H]1C[C@H]1C(NC(=O)Cc1ccccc1)c1ccc(Cl)cc1 (stereo partly drawn)	·	-21.8%	·	·	-0.2%	·
CSc1ccccc1C(=O)N1CCN(c2cccc(Cl)c2)CC1	23.1µM*	4.4%	-5.6	-3.9%	-2.8%	?
Nc1nnc(CCCCCc2nnc(N)s2)s1	1.46µM*	-17.0%	10.9	-1.4%	0.7%	10.7%
O=C(NCC1CCCO1)NC12CC3CC(CC(C3)C1)C2 (stereo not drawn)	12.9%	8.0%	?	0.6%	4.8%	3.7%
O=C(COC(=O)c1cc(-c2ccccc2)nc2ccccc12)Nc1ccc2c(c1)OCO2	11.4%	32.0%	-3.9	-8.3%	-6.9%	5.17µM*
Cn1cnnc1Sc1ccc(C(F)(F)F)cc1[N+](=O)[O-]	-5.3%	-32.8%	-14.8	-9.2%	-8.2%	?
CCOC(=O)C(=CNc1nc(-c2ccc3ccccc3c2)cs1)C(=O)OCC	9.7%	-4.4%	5.5	?	4.2%	?
CCN1CCN(CCCNC(=O)c2ccc(/C=C3/Oc4ccccc4N(Cc4cccc(C)c4)C3=O)cc2)CC1	2.59µM*	-2.0%	10.7	?	-3.4%	1.84µM*
COc1ccc(F)cc1CN1CCN(C(=O)CCC(=O)Nc2nnc(C3CCCCC3)s2)CC1	?	1.1%	6.3	?	-7.8%	-0.6%
CCOC(=O)N1CCN(C(=O)C(C)N(c2ccc(Oc3ccccc3)cc2)S(C)(=O)=O)CC1 (stereo not drawn)	0.6%	-9.3%[0.365 µM]	4.4	?	·	20.1%
Cc1ccccc1C(=O)c1c[nH]c(C(=O)N2CCN(c3ccccc3F)CC2)c1	13.2%	34.9%	-23.7	?	-14.7%	22.2%
CN(C)Cc1ccccc1Sc1cccc2ccccc12	?	10µM*	2.9	0.0%	14.1µM*	13µM*
Cc1ccc(NC(=S)NNC(=O)c2ccc(N3CCOCC3)c([N+](=O)[O-])c2)cc1Cl	?	15.8µM*	-18.1	-7.8%	12.6µM*	?
CCOC(=O)C1(Cc2cccc(OC)c2)CCN(Cc2cccnc2)CC1	-29.7%	11.2µM*	-6.1	?	-17.6%	-12.2%
